# Key:
# Experiment in all cases: DAPPL (digital affinity profiling via proximity ligation, sequencing); 10 mM Tris-HCl pH 7.5, 50 mM NaCl, 1 mM DTT, 4% glycerol, room temperature, 30 min; GST-TFs on glutathione beads, 16-mer random dsDNA library, 0.1% formaldehyde crosslink after washing; high values mean tight binding
# [1] = target: T1, FLI1 (Homo sapiens, UniProt Q01543 1-452); details: protein: recombinant; tags: N-terminal GST; dsDNA, one strand shown
# T1 sequence: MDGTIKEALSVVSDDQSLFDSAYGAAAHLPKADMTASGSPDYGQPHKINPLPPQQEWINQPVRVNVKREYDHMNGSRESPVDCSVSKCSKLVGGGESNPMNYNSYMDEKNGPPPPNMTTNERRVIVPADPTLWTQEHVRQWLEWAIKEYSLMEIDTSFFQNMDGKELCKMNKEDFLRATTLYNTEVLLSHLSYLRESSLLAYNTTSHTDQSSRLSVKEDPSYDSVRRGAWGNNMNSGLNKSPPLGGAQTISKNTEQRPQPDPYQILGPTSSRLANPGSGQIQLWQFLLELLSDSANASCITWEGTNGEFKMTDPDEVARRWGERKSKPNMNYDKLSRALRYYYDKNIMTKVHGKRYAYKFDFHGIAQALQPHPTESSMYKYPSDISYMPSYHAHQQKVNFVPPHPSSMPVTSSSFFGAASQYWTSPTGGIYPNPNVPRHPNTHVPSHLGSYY
# How it was run: (§1)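 Binding signal is each hexamer's read frequency for a factor divided by its frequency in the tag-only sample. The factors were GST-fused human transcription factors from yeast, captured on glutathione beads, DNA-barcoded and pooled with that sample. Pools were incubated with 200 nmole of a random double-stranded 16-mer DNA library in Tris/NaCl/DTT/glycerol buffer at room temperature for 30 min, then washed, crosslinked with 0.1% formaldehyde, proximity-ligated with BsaI/T4 ligase (1 h, 37 °C), PCR-amplified and sequenced on an Illumina NextSeq500.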
# [2] = target: T2, ELK1 (Homo sapiens, UniProt P19419 1-428); details: protein: recombinant; tags: N-terminal GST; dsDNA, one strand shown
# T2 sequence: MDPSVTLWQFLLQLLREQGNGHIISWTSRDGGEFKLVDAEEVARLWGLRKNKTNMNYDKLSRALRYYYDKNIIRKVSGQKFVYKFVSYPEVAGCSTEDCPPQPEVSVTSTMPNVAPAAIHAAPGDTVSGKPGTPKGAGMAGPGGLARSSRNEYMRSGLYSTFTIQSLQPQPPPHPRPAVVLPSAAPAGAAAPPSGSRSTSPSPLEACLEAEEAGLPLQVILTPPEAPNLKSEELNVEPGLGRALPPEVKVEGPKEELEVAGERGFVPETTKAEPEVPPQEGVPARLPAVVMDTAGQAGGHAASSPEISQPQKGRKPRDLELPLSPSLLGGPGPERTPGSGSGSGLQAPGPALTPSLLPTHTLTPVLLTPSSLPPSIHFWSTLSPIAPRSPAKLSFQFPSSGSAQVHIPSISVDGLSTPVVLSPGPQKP
# How it was run: as §1
# [3] = target: T3, GABPA (Homo sapiens, UniProt Q06546 1-454); details: protein: recombinant; tags: N-terminal GST; dsDNA, one strand shown
# T3 sequence: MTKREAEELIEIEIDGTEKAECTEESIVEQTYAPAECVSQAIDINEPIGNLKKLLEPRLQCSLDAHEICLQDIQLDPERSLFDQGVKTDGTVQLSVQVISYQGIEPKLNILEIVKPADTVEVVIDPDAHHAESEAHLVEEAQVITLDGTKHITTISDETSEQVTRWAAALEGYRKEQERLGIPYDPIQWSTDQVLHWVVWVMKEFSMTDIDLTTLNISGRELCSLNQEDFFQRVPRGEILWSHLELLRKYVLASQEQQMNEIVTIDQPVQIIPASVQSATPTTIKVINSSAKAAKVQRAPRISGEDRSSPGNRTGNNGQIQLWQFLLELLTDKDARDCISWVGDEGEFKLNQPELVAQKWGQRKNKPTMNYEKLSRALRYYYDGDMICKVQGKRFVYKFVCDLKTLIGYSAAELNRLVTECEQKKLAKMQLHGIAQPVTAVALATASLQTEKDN
# How it was run: as §1
# [4] = target: T4, ERG (Homo sapiens, UniProt P11308 1-479); details: protein: recombinant; tags: N-terminal GST; dsDNA, one strand shown
# T4 sequence: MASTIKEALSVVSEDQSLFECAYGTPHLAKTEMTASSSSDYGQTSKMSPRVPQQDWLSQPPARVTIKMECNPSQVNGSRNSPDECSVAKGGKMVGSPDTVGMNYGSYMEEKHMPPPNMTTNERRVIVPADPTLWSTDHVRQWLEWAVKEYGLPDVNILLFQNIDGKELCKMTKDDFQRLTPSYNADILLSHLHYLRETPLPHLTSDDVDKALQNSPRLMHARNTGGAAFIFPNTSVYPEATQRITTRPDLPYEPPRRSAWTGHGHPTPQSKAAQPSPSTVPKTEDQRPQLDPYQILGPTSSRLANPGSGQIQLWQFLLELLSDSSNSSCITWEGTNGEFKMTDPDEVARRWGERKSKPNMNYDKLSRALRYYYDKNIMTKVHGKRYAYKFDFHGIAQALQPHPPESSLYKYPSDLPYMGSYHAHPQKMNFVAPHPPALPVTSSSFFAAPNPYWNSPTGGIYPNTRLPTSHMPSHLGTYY
# How it was run: as §1
# [5] = target: ELF1 (Homo sapiens, UniProt P32519 1-619); details: protein: recombinant; tags: N-terminal GST; dsDNA, one strand shown
# ELF1, sequence (P32519 whole entry): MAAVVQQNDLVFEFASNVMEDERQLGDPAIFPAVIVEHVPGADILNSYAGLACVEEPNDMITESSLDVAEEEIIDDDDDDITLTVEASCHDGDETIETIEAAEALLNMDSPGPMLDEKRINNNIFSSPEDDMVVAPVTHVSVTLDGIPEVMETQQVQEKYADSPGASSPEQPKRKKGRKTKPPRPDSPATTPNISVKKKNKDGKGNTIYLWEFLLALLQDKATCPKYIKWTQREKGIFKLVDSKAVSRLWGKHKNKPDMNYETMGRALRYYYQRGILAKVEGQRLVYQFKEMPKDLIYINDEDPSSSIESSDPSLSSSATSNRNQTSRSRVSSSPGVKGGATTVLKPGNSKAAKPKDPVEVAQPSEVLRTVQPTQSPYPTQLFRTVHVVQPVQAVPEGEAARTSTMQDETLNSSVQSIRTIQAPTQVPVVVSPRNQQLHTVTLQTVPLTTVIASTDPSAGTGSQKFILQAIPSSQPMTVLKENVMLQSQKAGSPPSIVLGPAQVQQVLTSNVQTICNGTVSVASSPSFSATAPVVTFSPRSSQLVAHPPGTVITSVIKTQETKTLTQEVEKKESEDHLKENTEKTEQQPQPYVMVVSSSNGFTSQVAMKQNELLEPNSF
# How it was run: as §1
# [6] = target: T5, EHF (Homo sapiens, UniProt Q9NZC4 1-300); details: protein: recombinant; tags: N-terminal GST; dsDNA, one strand shown
# T5 sequence: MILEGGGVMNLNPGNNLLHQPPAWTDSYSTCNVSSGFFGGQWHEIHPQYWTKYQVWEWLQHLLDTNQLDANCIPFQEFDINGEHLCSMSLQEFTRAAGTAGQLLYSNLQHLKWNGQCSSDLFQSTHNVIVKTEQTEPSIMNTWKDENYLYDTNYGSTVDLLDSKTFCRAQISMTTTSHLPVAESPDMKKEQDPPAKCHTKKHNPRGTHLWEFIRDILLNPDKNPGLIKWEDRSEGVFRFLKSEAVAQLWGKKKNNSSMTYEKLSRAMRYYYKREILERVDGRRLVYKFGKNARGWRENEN
# How it was run: as §1
# [7] = target: SPI1 (Homo sapiens, UniProt P17947 1-270); details: protein: recombinant; tags: N-terminal GST; dsDNA, one strand shown
# How it was run: as §1
# [8] = target: SPIB (Homo sapiens, UniProt Q01892 1-262); details: protein: recombinant; tags: N-terminal GST; dsDNA, one strand shown
# SPIB, sequence (Q01892 whole entry): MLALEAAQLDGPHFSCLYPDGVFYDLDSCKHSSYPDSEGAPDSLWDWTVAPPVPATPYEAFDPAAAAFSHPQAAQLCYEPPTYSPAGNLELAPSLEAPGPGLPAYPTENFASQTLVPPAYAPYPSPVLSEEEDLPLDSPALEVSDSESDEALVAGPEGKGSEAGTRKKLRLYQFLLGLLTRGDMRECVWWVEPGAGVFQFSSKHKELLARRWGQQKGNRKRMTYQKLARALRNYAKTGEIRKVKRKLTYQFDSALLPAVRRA
# How it was run: as §1
# [9] = target: T6, ELK3 (Homo sapiens, UniProt P41970 1-407); details: protein: recombinant; tags: N-terminal GST; dsDNA, one strand shown
# T6 sequence: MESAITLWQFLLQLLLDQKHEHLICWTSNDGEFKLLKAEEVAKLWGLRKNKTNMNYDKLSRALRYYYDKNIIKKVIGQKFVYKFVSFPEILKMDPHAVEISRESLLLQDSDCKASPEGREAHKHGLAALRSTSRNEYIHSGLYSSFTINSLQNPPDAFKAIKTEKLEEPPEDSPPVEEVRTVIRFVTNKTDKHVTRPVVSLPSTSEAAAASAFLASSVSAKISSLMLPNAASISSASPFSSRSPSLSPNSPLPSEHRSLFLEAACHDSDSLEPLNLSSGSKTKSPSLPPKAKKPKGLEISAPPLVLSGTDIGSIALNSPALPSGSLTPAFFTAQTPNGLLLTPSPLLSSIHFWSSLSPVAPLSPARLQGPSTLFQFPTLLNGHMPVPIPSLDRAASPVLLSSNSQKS
# How it was run: as §1
# [10] = target: T7, FEV (Homo sapiens, UniProt Q99581 1-238); details: protein: recombinant; tags: N-terminal GST; dsDNA, one strand shown
# T7 sequence: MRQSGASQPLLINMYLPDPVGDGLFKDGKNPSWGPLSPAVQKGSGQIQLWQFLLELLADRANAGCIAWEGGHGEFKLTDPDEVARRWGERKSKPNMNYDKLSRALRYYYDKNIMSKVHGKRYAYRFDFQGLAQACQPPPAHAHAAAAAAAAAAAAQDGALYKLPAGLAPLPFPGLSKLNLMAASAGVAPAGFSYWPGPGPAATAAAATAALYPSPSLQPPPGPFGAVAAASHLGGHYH
# How it was run: as §1
# [11] = target: ETV5 (Homo sapiens, UniProt P41161 1-510); details: protein: recombinant; tags: N-terminal GST; dsDNA, one strand shown
# ETV5, sequence (P41161 whole entry): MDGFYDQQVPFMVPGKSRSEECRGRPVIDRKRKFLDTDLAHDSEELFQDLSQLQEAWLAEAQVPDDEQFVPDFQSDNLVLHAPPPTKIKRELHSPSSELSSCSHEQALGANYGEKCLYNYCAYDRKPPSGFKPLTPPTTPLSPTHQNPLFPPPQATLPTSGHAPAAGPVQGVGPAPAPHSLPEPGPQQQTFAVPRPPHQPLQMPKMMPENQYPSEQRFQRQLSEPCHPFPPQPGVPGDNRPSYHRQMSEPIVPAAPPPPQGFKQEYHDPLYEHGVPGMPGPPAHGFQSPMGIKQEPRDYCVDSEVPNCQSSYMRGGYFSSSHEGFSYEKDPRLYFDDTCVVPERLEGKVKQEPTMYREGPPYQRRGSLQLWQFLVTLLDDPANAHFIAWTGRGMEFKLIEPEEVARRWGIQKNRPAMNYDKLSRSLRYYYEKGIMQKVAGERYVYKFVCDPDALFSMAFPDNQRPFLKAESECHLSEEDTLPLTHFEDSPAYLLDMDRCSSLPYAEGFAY
# How it was run: as §1
# [12] = target: HSF1 (Homo sapiens, UniProt Q00613 1-529); details: protein: recombinant; tags: N-terminal GST; chain copies: 3; dsDNA, one strand shown
# HSF1, sequence (Q00613 whole entry): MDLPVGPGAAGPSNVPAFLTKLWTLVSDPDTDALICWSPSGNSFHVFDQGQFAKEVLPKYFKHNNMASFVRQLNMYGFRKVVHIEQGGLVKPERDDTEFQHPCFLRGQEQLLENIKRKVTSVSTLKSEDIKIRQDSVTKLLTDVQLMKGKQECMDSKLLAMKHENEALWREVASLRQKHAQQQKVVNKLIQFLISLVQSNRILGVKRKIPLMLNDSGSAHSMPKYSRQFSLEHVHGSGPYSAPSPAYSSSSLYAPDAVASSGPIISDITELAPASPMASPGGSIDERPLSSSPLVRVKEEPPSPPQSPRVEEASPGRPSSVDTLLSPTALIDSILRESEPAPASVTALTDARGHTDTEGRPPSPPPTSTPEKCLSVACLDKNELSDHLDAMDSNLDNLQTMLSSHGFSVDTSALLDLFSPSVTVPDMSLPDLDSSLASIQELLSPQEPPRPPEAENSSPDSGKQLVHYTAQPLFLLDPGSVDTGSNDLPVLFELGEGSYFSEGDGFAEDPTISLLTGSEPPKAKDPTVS
# How it was run: as §1
# [13] = target: T8, SPIC (Homo sapiens, UniProt Q8N5J4 1-248); details: protein: recombinant; tags: N-terminal GST; dsDNA, one strand shown
# T8 sequence: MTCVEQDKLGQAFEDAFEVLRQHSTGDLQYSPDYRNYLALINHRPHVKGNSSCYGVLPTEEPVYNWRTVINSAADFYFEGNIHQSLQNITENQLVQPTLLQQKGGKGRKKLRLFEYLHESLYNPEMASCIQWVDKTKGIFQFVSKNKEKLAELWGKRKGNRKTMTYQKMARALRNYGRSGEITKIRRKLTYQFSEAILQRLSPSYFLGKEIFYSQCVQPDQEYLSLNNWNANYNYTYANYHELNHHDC
# How it was run: as §1
# [14] = target: ELF4 (Homo sapiens, UniProt Q99607 1-663); details: protein: recombinant; tags: N-terminal GST; dsDNA, one strand shown
# ELF4, sequence (Q99607 whole entry): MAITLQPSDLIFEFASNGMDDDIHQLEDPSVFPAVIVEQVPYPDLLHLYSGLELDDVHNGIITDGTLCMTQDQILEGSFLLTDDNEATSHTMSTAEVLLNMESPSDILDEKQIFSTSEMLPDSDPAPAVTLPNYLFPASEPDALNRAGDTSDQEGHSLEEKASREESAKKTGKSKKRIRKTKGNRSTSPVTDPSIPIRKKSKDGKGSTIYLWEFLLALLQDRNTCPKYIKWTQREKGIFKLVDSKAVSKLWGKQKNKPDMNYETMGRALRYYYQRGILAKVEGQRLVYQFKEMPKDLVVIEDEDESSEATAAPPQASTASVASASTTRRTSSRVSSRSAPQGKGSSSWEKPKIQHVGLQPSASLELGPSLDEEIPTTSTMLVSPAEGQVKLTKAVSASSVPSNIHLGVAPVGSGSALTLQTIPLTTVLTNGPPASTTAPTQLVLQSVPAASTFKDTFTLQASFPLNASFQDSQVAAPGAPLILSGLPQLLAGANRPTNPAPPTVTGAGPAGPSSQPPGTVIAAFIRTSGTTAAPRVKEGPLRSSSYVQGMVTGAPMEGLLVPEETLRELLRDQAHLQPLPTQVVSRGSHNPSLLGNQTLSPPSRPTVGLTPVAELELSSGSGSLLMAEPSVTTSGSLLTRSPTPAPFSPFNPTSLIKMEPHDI
# How it was run: as §1
# [15] = target: T9, ELK4 (Homo sapiens, UniProt P28324-2 1-405); details: protein: recombinant; tags: N-terminal GST; dsDNA, one strand shown
# T9 sequence: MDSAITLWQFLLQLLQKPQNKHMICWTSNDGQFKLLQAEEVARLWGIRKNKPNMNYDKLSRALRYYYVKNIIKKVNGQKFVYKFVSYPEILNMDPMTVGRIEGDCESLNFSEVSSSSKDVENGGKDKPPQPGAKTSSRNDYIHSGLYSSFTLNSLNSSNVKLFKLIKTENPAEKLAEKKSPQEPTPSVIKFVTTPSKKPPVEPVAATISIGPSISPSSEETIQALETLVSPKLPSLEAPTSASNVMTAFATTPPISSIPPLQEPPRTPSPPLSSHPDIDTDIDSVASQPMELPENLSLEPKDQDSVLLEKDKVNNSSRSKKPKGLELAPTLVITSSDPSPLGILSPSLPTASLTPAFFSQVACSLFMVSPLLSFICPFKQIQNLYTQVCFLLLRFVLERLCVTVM
# How it was run: as §1
# [16] = target: T10, ETV2 (Homo sapiens, UniProt O00321 1-342); details: protein: recombinant; tags: N-terminal GST; dsDNA, one strand shown
# T10 sequence: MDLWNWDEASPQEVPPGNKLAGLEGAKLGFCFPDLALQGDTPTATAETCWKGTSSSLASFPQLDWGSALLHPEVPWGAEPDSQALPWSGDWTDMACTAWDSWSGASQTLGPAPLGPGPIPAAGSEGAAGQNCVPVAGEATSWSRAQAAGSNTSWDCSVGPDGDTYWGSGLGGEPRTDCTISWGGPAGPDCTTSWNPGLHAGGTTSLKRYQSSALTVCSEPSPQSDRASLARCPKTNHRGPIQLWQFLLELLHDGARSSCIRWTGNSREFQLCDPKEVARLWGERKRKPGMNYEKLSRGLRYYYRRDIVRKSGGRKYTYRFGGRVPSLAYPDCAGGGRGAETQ
# How it was run: as §1
# [17] = target: T11, ELF3 (Homo sapiens, UniProt P78545 1-371); details: protein: recombinant; tags: N-terminal GST; dsDNA, one strand shown
# T11 sequence: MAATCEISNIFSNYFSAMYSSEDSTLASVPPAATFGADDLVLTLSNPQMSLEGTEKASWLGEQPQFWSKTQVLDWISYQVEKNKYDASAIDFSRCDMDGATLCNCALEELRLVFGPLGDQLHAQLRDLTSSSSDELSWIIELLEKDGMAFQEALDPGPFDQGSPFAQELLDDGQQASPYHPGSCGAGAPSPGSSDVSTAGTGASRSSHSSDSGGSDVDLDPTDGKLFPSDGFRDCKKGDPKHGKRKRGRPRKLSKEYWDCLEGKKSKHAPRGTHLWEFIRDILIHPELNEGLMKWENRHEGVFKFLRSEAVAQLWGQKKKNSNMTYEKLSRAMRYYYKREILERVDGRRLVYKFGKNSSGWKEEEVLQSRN
# How it was run: as §1
# [18] = target: CRX (Homo sapiens, UniProt O43186 1-299); details: protein: recombinant; tags: N-terminal GST; dsDNA, one strand shown
# CRX, sequence (O43186 whole entry): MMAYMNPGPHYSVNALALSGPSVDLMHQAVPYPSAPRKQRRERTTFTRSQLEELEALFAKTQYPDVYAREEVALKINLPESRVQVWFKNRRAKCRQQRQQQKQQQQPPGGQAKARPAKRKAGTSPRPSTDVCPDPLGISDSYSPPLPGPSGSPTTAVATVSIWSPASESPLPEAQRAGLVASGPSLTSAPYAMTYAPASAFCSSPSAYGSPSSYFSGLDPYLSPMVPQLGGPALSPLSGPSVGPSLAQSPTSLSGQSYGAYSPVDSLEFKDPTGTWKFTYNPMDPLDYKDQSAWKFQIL
# How it was run: as §1
# [19] = target: ETV1 (Homo sapiens, UniProt P50549 1-477); details: protein: recombinant; tags: N-terminal GST; dsDNA, one strand shown
# ETV1, sequence (P50549 whole entry): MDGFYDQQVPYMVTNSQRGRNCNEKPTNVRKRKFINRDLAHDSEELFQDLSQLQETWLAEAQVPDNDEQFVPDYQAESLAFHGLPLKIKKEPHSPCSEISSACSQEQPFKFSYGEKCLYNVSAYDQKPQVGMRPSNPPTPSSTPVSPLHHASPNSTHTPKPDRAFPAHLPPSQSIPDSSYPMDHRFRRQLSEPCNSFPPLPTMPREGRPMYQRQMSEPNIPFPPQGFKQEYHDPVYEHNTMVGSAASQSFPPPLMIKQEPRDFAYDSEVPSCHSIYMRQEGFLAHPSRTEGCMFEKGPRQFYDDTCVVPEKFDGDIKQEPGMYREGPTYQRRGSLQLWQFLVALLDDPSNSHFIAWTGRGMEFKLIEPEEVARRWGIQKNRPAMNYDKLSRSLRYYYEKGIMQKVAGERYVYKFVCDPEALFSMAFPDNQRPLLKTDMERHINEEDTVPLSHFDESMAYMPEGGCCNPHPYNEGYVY
# How it was run: as §1
sequence,measurement,setting,value
ATGGGT,binding signal,[1],"1.39 fold enrichment (6-mer frequency, TF over GST control)"
same,binding signal,[2],"1.37 fold enrichment (6-mer frequency, TF over GST control)"
same,binding signal,[3],"1.28 fold enrichment (6-mer frequency, TF over GST control)"
same,binding signal,[4],"1.43 fold enrichment (6-mer frequency, TF over GST control)"
same,binding signal,[5],"1.3 fold enrichment (6-mer frequency, TF over GST control)"
same,binding signal,[6],"1.46 fold enrichment (6-mer frequency, TF over GST control)"
same,binding signal,[7],"1.21 fold enrichment (6-mer frequency, TF over GST control)"
same,binding signal,[8],"1.29 fold enrichment (6-mer frequency, TF over GST control)"
same,binding signal,[9],"1.44 fold enrichment (6-mer frequency, TF over GST control)"
same,binding signal,[10],"1.28 fold enrichment (6-mer frequency, TF over GST control)"
same,binding signal,[11],"1.5 fold enrichment (6-mer frequency, TF over GST control)"
same,binding signal,[12],"1.08 fold enrichment (6-mer frequency, TF over GST control)"
same,binding signal,[13],"1.36 fold enrichment (6-mer frequency, TF over GST control)"
same,binding signal,[14],"1.35 fold enrichment (6-mer frequency, TF over GST control)"
same,binding signal,[15],"1.33 fold enrichment (6-mer frequency, TF over GST control)"
same,binding signal,[16],"1.36 fold enrichment (6-mer frequency, TF over GST control)"
same,binding signal,[17],"1.31 fold enrichment (6-mer frequency, TF over GST control)"
same,binding signal,[18],"1.11 fold enrichment (6-mer frequency, TF over GST control)"
same,binding signal,[19],"1.21 fold enrichment (6-mer frequency, TF over GST control)"
